SRC2 inh: inhibition of GAL4-SRC2 driven luciferase reporter, primary screen, SRC2 inhibitor project, cell-based, luminescence. Nuclear receptor coactivator 2 (Homo sapiens), Q15596. inhibition, % at 9 µM. HEK293 GAL4-SRC2 luciferase reporter. 370,000 tested, 0.17% active;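 active = inhibition above the mean inhibition of all tested compounds plus 3 SD, set per campaign, cut at about 52% in these data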
Gli-Sufu block: Gli-Sufu pathway antagonists, primary screen, luciferase luminescence, Sufu-KO-LIGHT cells, uHTS; inhibition, % at 5 µM; 340,000 tested, 0.74% active; Sufu-KO-LIGHT fibroblasts, Gli luciferase reporter luminescence;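 active = inhibition above about 55%, limit read from the data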
NCOA1 inh: SRC1 coactivator transcriptional activity inhibitors, primary screen, cell-based, luminescence; Nuclear receptor coactivator 1 (Homo sapiens), Q15788; HEK293 GAL4-SRC1 luciferase reporter; inhibition, % at 3.6 µM; 360,000 tested, 0.12% active; AID 588354, 2011;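 active = inhibition above the campaign mean plus 3 SD, with each screening campaign given its own cutoff, cut at about 60% in these data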
NR2F2 inh: NR2F2 transcriptional activity inhibitors, primary screen, cell-based, luciferase reporter, HEK293T, luminescence. inhibition, % at 8.6 µM. COUP transcription factor 2 (Homo sapiens), P24468. AID 686940, 2013. HEK293T NGFI-A luciferase reporter. 370,000 tested, 0.7% active;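 active = inhibition above a per-plate cutoff, mean inhibition of test wells between control levels plus 3 SD, cut at about 38% in these data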;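 also: cells cotransfected with COUP-TFII expression vector driving the NGFI-A reporter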
NR5A2 inv ag: LRH-1 (NR5A2) inverse agonists, primary screen, cell-based, luminescence, HEK293T, StAR-luciferase reporter | LRH-1 transfected, 24 h | inhibition, % at 3.6 µM | Nuclear receptor subfamily 5 group A member 2 (Homo sapiens), O00482 | 360,000 tested, 0.13% active | AID 602396, 2012;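 active = inhibition above the mean inhibition of all tested compounds plus 3 SD, cut at about 73% in these data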
SRC3 inh: SRC3 coactivator transcriptional activity inhibitors, primary screen, cell-based, luminescence. Nuclear receptor coactivator 3 (Homo sapiens), Q9Y6Q9. HEK293 GAL4-SRC3 luciferase reporter. inhibition, % at 3.6 µM. 360,000 tested, 0.17% active. AID 588352, 2011;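 active = inhibition above a per-campaign cutoff, the mean of all compounds plus 3 SD, cut at about 60% in these data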;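 also: higher means less SRC3-driven luciferase light from the GAL4 reporter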
A number is an active result; – = inactive; · = no result shown. Compounds with a hit are over-represented: about 1.3% of the library has one in this group of screens.

SMILES	SRC2 inh	Gli-Sufu block	NCOA1 inh	NR2F2 inh	NR5A2 inv ag	SRC3 inh
C=C1C(=O)OC2C1CCC(C)C1(O)C=CC(=O)C21C (centres undefined)	–	–	–	–	–	–
O=[N+]([O-])c1ccc(N(CCO)CCO)c2c1no[n+]2[O-]	57.6	·	–	–	83.5	67.3
COc1cccc(C)c1NC1=NCCO1	–	·	–	–	–	–
C[n+]1c(-c2ccccc2)cc(CCCCc2cc(-c3ccccc3)[n+](C)c(-c3ccccc3)c2)cc1-c1ccccc1	–	–	–	–	–	–
CCCCCn1c(=O)c(C(=O)Nc2cnccn2)c(O)c2ccccc21	–	63	–	–	–	–
CN1C(=O)C(=Cc2ccccc2OCc2ccc(Cl)cc2)C(=O)N(C)C1=O	–	–	–	–	–	–
Cc1ccc(C[n+]2c(-c3ccc(C)cc3)cc(-c3ccc(C)cc3)cc2-c2ccc(C)cc2)cc1	·	90	68	·	95	83
CN1CN=C(N[N+](=O)[O-])N(Cc2ccco2)C1	–	–	–	–	–	–
C=C1C(=O)O[C@@H]2C[C@@H](C)[C@@H]3C4OC4C(=O)[C@@]3(C)[C@@H](O)[C@H]12 (some centres undefined)	77.5	–	–	68.2	–	–
O=C(COC(=O)c1cc(Br)cc(Br)c1O)NC12CC3CC(CC(C3)C1)C2	–	·	–	–	–	–
CCCC[C@@H](C)C[C@@H](C)C(=O)N(C)[C@@H](CC(C)C)C(=O)N[C@H](C(=O)N(C)[C@H](C(=O)N1C[C@@H](O)C[C@H]1C(=O)N1C(=O)C=C[C@@H]1C)C(C)C)C(C)OC(C)=O (some centres undefined)	·	–	–	·	75	–
CC(=O)O[C@H]1[C@H]2O[C@]23[C@@H]2CC[C@]4(O)C[C@@H](O)CC[C@]4(C)C2CC[C@]3(C)[C@H]1c1ccc(=O)oc1 (some centres undefined)	·	–	86.2	·	99.6	88.6
CNc1ccc2oc(C[C@H]3O[C@@]4(CC[C@H]3C)O[C@H]([C@H](C)C(=O)c3ccc[nH]3)[C@H](C)C[C@H]4C)nc2c1C(=O)O	–	83	–	–	–	–
Cc1nc2c(=O)n(C)c(=O)nc-2n(C)n1	75	76	87	64	95	92
O=C(OCC(=O)c1ccc([N+](=O)[O-])cc1)/C(=C/c1ccc(Cl)cc1)NC(=O)c1ccccc1	–	–	–	–	–	–
C=C(C=O)C[C@@H]1C[C@H](O)C2OC3C[C@]4(C)OC5/C=C\CC6OC7C(CC=CCC6OC5CCCC4OC3CC2O1)OC1CC2OC3CC(=O)OC3C[C@@H](C)C[C@@]2(C)OC1C[C@@H]7C (some centres undefined)	·	61	·	·	·	·
CC(=O)OC(C)(C)/C=C/C(=O)[C@](C)(O)C1[C@H](O)C[C@@]2(C)C3CC=C4C(C[C@H](O)C(=O)C4(C)C)[C@]3(C)C(=O)C[C@]12C (some centres undefined)	·	85	–	·	–	–
O=C1CC23c4ccccc4N4C(=O)CC5OCC=C6CN1C2CC6C5C43 (centres undefined)	–	–	–	–	–	–
Cc1cc([N+](=O)[O-])c2ccccc2[n+]1[O-]	·	–	62.6	·	–	–
CCOC(=O)[C@]12Cc3c(cc(OC)c(OC)c3OC)[C@H]1N(C1CCCCC1)C(=O)c1ccccc12	–	·	·	59.9	–	·
CCC(=O)OC1CCC2C3CCC4CC(=O)C=CC4(C)C3CCC12C (centres undefined)	–	–	–	–	–	–
C=C1C(=O)OC2CC(C)C3C=CC(=O)C3(C)C(O)C12 (centres undefined)	·	93.9	–	·	80.6	–
COC(=O)C1CN(C#N)N(c2ccc(Cl)cc2)C12c1ccccc1-c1ccccc12 (centres undefined)	·	–	–	·	–	72.6

Bioassay records from PubChem.
